Measurements: PubChem BioAssay (Tox21)
Records with an inconclusive call do not appear. The source made the active and inactive calls. Unless noted, calls follow the shape of the dose curve; as a rule, active = well fitted curve in the direction sought with a large enough effect in the repeat runs; inconclusive = weak or mixed curves; inactive = no such curve, though single readings can be large; an effect the other way counts as inactive or inconclusive.

Experiments:
[1] = qHTS assay to identify small molecule antagonists of the estrogen receptor beta (ER-beta) signaling pathway - cell viability counter screen (AID 1259382);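 also: HEK293T cells carrying ER-beta-UAS-bla reporter stimulated with estradiol; series mostly up to about 92 µM; nearly all actives have a fitted effect of over 55% in size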
In short: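 ER-beta-UAS-bla HEK293T cells (2,000/well, 2% charcoal-stripped FBS) were pre-incubated 6 hr at 37C, then given compound plus 1nM final 17-beta-estradiol for 16 hr. Viability was read in the same wells by CellTiter-Glo luminescence after 30 min at room temperature.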

[2] = biological target: Estrogen receptor (Homo sapiens) (UniProt P03372); assay: qHTS assay to identify small molecule agonists of the estrogen receptor alpha (ER-alpha) signaling pathway in the presence of an antagonist (AID 1259383; calls by dose curve; also: top concentration of the series differs between compounds; nearly all actives have a fitted effect of over 15% in size)
In short: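 VM7Luc4E2 cells (endogenous full-length ER-alpha, 4×ERE-luciferase) were precultured 5 days in phenol red-free medium with 10% charcoal-stripped FBS, given 10.0nM ICI-182,780 (final), then treated with compounds at 15 concentrations for 22hr at 37C; luminescence read with ONE-Glo.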

[3] = qHTS assay to identify small molecule agonists or antagonists of the thyroid stimulating hormone receptor (TSHR) signaling pathway - wild type cell line counter screen (AID 1259384; calls by dose curve)
In short: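 Wild-type HEK293 cells were plated 18 h at 37 C/5% CO2, pin-dosed with compound plus Ro20-1724 medium, held 30 min at room temperature, then given cAMP-d2 and anti-cAMP-cryptate; fluorescence was read after 1 h. Fifteen concentrations, triplicate.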

[4] = biological target: Thyrotropin receptor (Homo sapiens) (UniProt P16473); assay: qHTS assay to identify small molecule antagonists of the thyroid stimulating hormone receptor (TSHR) signaling pathway (AID 1259385; calls by dose curve; also: nearly all actives have a fitted effect of over 20% in size)
In short: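 TSHR-HEK293 cells were plated and held 18 h at 37C/5% CO2, then given compound plus Ro20-1724 and stimulated with TSH at 1.5 ng/mL final. After 30 min at room temperature, cAMP was detected with cAMP-d2/anti-cAMP-cryptate (1 h) by fluorescence.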

[5] = qHTS assay to identify small molecule agonists of the estrogen receptor alpha (ER-alpha) signaling pathway in the presence of an antagonist - cell viability counter screen (AID 1259386);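 also: series mostly up to about 92 µM; cells exposed to compounds for 22 h at 37 °C before the viability read; nearly all actives have a fitted effect of over 30% in size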
In short: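 VM7Luc4E2 cells (endogenous full-length ER-alpha, 4×ERE-luciferase) were held 5 days in phenol red-free medium with 10% charcoal-stripped FBS, plated, then given 10.0nM ICI-182,780 and compounds at 15 concentrations for 22hr at 37C; viability read by CellTiter-Fluor fluorescence.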

[6] = biological target: Progesterone receptor (Homo sapiens) (UniProt P06401); assay: qHTS assay to identify small molecule agonists of the progesterone receptor (PR) signaling pathway (AID 1346784; calls by dose curve; also: nearly all actives have a fitted effect of over 30% in size)
In short: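 Reporter assay, GripTite PR-UAS-bla HEK 293T cells: 16 hr exposure to DMSO-dissolved compounds at 37C, 5% CO2, in steroid-depleted (2% charcoal-stripped FBS) medium; beta-lactamase measured by FRET fluorescence.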

[7] = biological target: Progesterone receptor (Homo sapiens) (UniProt P06401); assay: qHTS assay to identify small molecule antagonists of the progesterone receptor (PR) signaling pathway (AID 1346795; active = well fitted inhibition curve with a large enough effect in the signal ratio in the repeat runs, not every such curve was filed as active; the % refers to the signal ratio)
In short: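 Stimulus R5020 at 1 nM final; cells HEK293T PR-UAS-bla; medium with 2% charcoal-stripped FBS; compound exposure 16 hr at 37C, 5% CO2; detection by FRET beta-lactamase substrate, 2 hr, room temperature.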

[8] = qHTS assay to identify small molecule antagonists of the progesterone receptor (PR) signaling pathway - cell viability counter screen (AID 1346798); also: series mostly up to about 92 µM; nearly all actives have a fitted effect of over 50% in size
In short: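 In the same plates used for the beta-lactamase readout, cell viability of compound- and R5020-treated PR-UAS-bla HEK293T cells (16 hr, 37C) was assessed by CellTiter-Glo luminescence.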

[9] = qHTS assay to identify small molecule agonists of the progesterone receptor (PR) signaling pathway - cell viability counter screen (AID 1346799; calls by dose curve; also: nearly all actives have a fitted effect of over 45% in size)
In short: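 Multiplexed viability read: CellTiter-Glo luminescence, 30 min RT, following LiveBLAzer FRET measurement on PR-UAS-bla HEK293T cells exposed to compounds 16 hr.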

[10] = qHTS assay to identify small molecule antagonists of the TGF-beta/Smad signaling pathway - cell viability counter screen (AID 1346824); also: nearly all actives have a fitted effect of over 50% in size
In short: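 SBE-bla HEK 293T cells were plated overnight at 37 C, then given compounds in DMSO plus TGF-beta1 (added as 0.25 ng/mL solution) for 5 hr. After the bla read, CellTiter-Glo was added to the same wells and luminescence read after 30 min at room temperature.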

[11] = qHTS assay to identify small molecule agonists of the TGF-beta/Smad signaling pathway - cell viability counter screen (AID 1346829); also: top concentration of the series differs between compounds; nearly all actives have a fitted effect of over 45% in size
In short: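 Compound-treated SBE-bla HEK 293T cells (5 hr, 37 C) were assessed for viability with CellTiter-Glo in parallel with the reporter read.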

[12] = qHTS assay to identify small molecule agonists of the TGF-beta/Smad signaling pathway (AID 1346859; active = well fitted activation curve with a large enough effect in the signal ratio in the repeat runs, not every such curve was filed as active; the % refers to the signal ratio; also: series mostly up to about 77 µM)
In short: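 Screening used HEK 293T SBE-bla cells at 4,000/well. Test agents: 5 hr, 37 C. Detection: FRET substrate, 2 hr RT, then excitation 405 nm with emissions at 460 and 530 nm.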

[13] = Human pregnane X receptor (PXR) small molecule agonists, qHTS cell viability counter screen (AID 1346977); also: nearly all actives have a fitted effect of over 50% in size
In short: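 In each well, the PXR reporter HepG2 line was checked for viability: CellTiter-Fluor reagent added 23hr post-dosing, fluorescence read after 1hr incubation at 37C.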

[14] = Caspase-3/7 induction in HepG2 cells by small molecules, qHTS assay (AID 1346978); also: nearly all actives have a fitted effect of over 15% in size
In short: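 Wild-type HepG2 cells (2,000/well) were settled 5 h at 37 C, 5% CO2, then exposed to compounds in DMSO for 17 h. Caspase-3/7 activity was read by luminescence 30 min after adding Caspase-Glo 3/7 reagent at room temperature.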

[15] = Caspase-3/7 induction in CHO-K1 cells by small molecules, qHTS cell viability counter screen (AID 1346979); also: nearly all actives have a fitted effect of over 35% in size
In short: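 Following a 5hr settling period, CHO-K1 cells at 1,500 per well received DMSO-dissolved compounds. Cell viability was quantified 16hr later by CellTiter-Fluor fluorescence, measured after 1hr with reagent at 37C.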

[16] = Caspase-3/7 induction in CHO-K1 cells by small molecules, qHTS assay (AID 1346980); also: nearly all actives have a fitted effect of over 15% in size
In short: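 Wild-type cells were seeded at 1,500 per well and settled 5 hr at 37 C, 5% CO2, then exposed to DMSO-dissolved compounds for 17 hr. Caspase-Glo 3/7 reagent was added, and luminescence was read after 30min at room temperature.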

[17] = Caspase-3/7 induction in HepG2 cells by small molecules, qHTS cell viability counter screen (AID 1346981); also: series mostly up to about 92 µM; nearly all actives have a fitted effect of over 30% in size
In short: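 Wild-type HepG2 cells (2,000/well) were allowed to settle for 5 hr at 37 C, 5% CO2, then dosed with compounds in DMSO by pin transfer. After 16 hr at 37 C, CellTiter-Fluor was added and fluorescence read 1 hr later.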

[18] = biological target: Nuclear receptor subfamily 1 group I member 2 (Homo sapiens) (UniProt O75469); assay: Human pregnane X receptor (PXR) small molecule agonists, qHTS assay (AID 1346982); also: nearly all actives have a fitted effect of over 35% in size
In short: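 PXR-Luc HepG2 cells (CYP3A4 promoter-driven luciferase) were seeded in medium with 5% charcoal-stripped FBS, left 5 hr at 37 C, then exposed to compounds in DMSO for 24 hr. Luminescence was read after ONE-Glo addition.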

[19] = biological target: Thyrotropin-releasing hormone receptor (Homo sapiens) (UniProt P34981); assay: qHTS assay to identify small molecule antagonists of the thyrotropin-releasing hormone receptor (TRHR) signaling pathway (AID 1346877; active = well fitted inhibition curve with a large enough effect in the repeat runs, not every such curve was filed as active; also: series mostly up to about 51 µM)
In short: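 TRHR-expressing HEK293 cells were seeded, cultured 18 h at 37 °C, then loaded with calcium dye for 2 h. Compounds were pre-incubated 5 min at room temperature before 1 nM TRH (final) was added, and kinetic fluorescence was recorded for 3 min.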

[20] = biological target: Thyrotropin-releasing hormone receptor (Homo sapiens) (UniProt P34981); assay: qHTS assay to identify small molecule agonists of the thyrotropin-releasing hormone receptor (TRHR) signaling pathway (AID 1346891; calls by dose curve; also: series mostly up to about 58 µM)
In short: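 Readout was intracellular calcium fluorescence in TRHR-Hek293 cells. Cells were incubated 18 h, dye-loaded 2 h at 37 °C, and treated with compound in agonist mode.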

Measured: Potency

Sequence of Thyrotropin receptor (Homo sapiens) (P16473 whole entry, looked up): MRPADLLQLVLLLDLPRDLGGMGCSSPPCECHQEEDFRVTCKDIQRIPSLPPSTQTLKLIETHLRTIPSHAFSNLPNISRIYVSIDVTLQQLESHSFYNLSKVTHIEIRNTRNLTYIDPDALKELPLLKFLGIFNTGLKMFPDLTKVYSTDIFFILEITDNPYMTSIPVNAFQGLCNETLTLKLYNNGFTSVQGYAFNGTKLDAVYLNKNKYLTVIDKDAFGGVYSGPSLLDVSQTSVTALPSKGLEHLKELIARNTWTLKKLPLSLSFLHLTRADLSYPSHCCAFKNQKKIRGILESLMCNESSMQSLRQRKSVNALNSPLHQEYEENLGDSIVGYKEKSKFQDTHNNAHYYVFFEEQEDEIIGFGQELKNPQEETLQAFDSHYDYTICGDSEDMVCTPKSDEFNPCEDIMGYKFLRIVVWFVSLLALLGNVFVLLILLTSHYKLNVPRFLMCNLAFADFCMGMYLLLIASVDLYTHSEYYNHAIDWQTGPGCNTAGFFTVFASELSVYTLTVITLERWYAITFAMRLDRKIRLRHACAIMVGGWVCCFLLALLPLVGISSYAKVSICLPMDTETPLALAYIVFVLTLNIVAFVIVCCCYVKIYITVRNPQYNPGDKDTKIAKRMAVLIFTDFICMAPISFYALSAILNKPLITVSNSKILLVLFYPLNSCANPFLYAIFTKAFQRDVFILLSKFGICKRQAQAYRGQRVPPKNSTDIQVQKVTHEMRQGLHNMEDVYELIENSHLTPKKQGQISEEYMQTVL
Sequence of Thyrotropin-releasing hormone receptor (Homo sapiens) (P34981 whole entry, looked up): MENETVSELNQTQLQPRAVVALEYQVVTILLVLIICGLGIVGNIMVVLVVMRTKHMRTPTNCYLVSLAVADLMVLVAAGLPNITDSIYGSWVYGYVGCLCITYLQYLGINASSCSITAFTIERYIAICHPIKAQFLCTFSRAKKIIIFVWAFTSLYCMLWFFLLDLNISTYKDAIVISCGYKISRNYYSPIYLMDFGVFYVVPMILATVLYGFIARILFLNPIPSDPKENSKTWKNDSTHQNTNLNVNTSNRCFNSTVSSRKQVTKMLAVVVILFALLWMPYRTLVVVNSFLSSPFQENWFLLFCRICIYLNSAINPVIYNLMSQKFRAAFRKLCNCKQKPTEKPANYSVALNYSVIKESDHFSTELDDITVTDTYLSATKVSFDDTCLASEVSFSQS
Sequence of Nuclear receptor subfamily 1 group I member 2 (Homo sapiens) (O75469 whole entry, looked up): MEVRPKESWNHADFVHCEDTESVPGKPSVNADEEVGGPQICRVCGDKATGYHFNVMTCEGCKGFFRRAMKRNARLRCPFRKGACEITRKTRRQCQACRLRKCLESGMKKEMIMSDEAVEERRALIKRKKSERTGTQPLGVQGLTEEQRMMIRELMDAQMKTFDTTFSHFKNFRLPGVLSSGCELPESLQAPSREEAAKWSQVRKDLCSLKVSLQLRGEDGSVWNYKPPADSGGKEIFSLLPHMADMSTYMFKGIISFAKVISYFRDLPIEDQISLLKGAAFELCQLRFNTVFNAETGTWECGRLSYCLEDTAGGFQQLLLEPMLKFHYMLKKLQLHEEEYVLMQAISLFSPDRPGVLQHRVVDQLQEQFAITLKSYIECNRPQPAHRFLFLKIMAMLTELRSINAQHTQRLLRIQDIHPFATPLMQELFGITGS
Sequence of Estrogen receptor (Homo sapiens) (P03372 whole entry, looked up): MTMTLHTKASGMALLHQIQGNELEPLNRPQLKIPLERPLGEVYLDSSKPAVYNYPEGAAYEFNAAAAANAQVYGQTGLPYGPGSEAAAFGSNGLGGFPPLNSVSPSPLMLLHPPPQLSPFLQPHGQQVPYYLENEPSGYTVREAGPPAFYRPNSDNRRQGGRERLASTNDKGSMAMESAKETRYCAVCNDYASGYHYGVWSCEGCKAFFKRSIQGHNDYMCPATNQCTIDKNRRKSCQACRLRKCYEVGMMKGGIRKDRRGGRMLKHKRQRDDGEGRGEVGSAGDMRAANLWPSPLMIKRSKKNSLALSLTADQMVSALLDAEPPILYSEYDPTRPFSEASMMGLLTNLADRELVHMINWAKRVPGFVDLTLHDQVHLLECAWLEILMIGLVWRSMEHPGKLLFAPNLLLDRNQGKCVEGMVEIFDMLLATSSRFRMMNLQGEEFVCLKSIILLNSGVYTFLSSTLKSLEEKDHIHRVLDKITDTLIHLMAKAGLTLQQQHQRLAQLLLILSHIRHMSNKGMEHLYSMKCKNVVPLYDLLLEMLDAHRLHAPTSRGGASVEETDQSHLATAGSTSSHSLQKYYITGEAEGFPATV
Sequence of Progesterone receptor (Homo sapiens) (P06401 whole entry, looked up): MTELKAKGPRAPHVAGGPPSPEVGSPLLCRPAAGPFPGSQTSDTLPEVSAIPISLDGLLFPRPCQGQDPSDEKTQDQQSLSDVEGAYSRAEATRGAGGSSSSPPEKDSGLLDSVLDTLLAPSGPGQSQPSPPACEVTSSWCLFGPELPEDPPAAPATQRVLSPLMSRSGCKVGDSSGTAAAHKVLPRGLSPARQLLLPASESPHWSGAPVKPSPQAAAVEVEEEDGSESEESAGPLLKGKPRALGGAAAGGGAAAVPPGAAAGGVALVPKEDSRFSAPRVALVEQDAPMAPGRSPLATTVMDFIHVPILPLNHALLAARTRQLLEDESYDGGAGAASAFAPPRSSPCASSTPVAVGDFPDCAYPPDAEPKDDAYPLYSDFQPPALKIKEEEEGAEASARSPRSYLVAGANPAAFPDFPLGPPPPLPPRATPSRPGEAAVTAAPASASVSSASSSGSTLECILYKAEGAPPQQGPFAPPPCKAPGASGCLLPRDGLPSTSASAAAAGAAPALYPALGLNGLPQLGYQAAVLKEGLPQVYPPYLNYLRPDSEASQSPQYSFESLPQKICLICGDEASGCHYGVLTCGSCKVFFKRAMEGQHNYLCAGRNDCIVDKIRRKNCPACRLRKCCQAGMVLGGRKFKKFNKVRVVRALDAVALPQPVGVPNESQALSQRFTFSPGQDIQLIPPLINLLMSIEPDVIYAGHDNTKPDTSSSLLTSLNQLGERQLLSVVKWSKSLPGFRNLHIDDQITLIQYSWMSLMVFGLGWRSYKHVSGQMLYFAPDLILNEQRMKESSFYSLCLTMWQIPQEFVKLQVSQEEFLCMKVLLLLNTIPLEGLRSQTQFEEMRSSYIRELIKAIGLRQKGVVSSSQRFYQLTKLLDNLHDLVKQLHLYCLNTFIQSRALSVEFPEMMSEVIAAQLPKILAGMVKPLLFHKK

CCCCCCCCCCCCCCCCCC#N
not listed: [19] | [20]
inactive: all other assays above

C=CCCCC
not listed: [19] | [20]
inactive: all other assays above

C#CCN[C@@H]1CCc2ccccc21
not listed: [12]
inactive: all other assays above

COc1ccc2c(c1)c1c3n2CCN(C)C3=NCC1
not listed: [8]
inactive: all other assays above

OC[C@H]1O[C@@H](O[C@@H]2[C@@H](CO)O[C@](O)(CO)[C@H]2O)[C@H](O)[C@@H](O)[C@H]1O
not listed: [12]
inactive: all other assays above

CN(C)CCOC(=O)C(c1ccccc1)C1(O)CCCC1 (centres undefined)
not listed: [8]
inactive: all other assays above

C/C(CC(C)C)=N\O
not listed: [8]
inactive: all other assays above

CC1c2ccccc2CN1NC(=O)c1ccc(Cl)c(S(N)(=O)=O)c1 (centres undefined)
not listed: [12]
inactive: all other assays above

CC1CCc2c(N3CCC(O)CC3)c(F)cc3c(=O)c(C(=O)O)cn1c23 (centres undefined)
not listed: [12]
inactive: all other assays above

NCC1(Cc2noc(=O)[nH]2)CCCCC1
not listed: [19] | [20]
inactive: all other assays above

OCCN1CCOCC1
not listed: [8]
inactive: all other assays above

CCCSSCCC
not listed: [12]
inactive: all other assays above

COC(C)(OC)OC
not listed: [12]
inactive: all other assays above
